# Assays:
# Assay in all cases: DAPPL (digital affinity profiling via proximity ligation, sequencing); 10 mM Tris-HCl pH 7.5, 50 mM NaCl, 1 mM DTT, 4% glycerol, room temperature, 30 min; GST-TFs on glutathione beads, 16-mer random dsDNA library, 0.1% formaldehyde crosslink after washing; high values mean tight binding
# Conditions in all cases: protein: recombinant; tags: N-terminal GST; dsDNA, one strand shown
# FLI1 = molecular target: T1, FLI1 (Homo sapiens, UniProt Q01543 1-452)
# T1 sequence: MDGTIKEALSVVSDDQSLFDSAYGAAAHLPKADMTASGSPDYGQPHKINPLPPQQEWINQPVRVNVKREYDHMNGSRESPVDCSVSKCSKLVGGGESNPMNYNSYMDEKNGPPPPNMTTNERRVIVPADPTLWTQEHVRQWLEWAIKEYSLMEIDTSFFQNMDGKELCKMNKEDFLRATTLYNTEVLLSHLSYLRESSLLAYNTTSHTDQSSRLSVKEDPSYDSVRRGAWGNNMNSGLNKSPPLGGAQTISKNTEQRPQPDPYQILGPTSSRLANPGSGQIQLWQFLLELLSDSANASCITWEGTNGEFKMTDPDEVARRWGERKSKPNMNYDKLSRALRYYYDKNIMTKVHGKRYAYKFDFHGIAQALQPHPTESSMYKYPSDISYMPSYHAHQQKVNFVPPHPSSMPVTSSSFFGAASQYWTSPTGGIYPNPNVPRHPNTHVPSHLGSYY
# Procedure, shortened: (§1)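 The binding signal reported is, for every hexamer, its read frequency for a factor over its read frequency for the tag-only sample. Reads came from pools of yeast-expressed, GST-fused human transcription factors on glutathione beads, barcoded with DNA and mixed with that sample, which were incubated with 200 nmole of a random double-stranded 16-mer DNA library in Tris/NaCl/DTT/glycerol buffer at room temperature for 30 min. After washing, the pools were crosslinked with 0.1% formaldehyde, proximity-ligated with BsaI/T4 ligase for 1 h at 37 °C, PCR-amplified and sequenced on an Illumina NextSeq500.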
# ELK1 = molecular target: T2, ELK1 (Homo sapiens, UniProt P19419 1-428)
# T2 sequence: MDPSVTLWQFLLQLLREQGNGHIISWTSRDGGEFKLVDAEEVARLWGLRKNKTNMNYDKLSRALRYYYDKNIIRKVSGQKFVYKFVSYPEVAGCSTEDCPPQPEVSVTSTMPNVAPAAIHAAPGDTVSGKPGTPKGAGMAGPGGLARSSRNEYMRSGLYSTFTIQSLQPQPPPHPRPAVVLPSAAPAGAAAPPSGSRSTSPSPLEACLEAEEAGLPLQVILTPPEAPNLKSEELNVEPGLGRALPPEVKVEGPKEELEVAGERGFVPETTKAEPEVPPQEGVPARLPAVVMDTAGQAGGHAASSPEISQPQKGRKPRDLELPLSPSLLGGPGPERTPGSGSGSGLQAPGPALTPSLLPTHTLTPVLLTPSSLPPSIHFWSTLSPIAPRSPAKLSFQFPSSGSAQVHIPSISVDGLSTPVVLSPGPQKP
# Procedure, shortened: as §1
# GABPA = molecular target: T3, GABPA (Homo sapiens, UniProt Q06546 1-454)
# T3 sequence: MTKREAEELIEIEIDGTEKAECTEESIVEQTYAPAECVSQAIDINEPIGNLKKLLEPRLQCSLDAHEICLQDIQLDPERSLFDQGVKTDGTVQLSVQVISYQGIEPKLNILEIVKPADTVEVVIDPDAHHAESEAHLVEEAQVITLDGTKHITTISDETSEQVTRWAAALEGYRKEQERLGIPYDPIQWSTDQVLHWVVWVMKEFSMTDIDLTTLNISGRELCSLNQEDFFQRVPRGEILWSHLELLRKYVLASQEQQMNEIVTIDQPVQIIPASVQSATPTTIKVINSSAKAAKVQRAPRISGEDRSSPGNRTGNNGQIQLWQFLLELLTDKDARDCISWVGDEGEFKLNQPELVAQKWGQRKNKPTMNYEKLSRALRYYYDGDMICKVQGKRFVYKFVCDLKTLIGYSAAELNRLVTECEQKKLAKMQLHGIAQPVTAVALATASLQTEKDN
# Procedure, shortened: as §1
# ERG = molecular target: T4, ERG (Homo sapiens, UniProt P11308 1-479)
# T4 sequence: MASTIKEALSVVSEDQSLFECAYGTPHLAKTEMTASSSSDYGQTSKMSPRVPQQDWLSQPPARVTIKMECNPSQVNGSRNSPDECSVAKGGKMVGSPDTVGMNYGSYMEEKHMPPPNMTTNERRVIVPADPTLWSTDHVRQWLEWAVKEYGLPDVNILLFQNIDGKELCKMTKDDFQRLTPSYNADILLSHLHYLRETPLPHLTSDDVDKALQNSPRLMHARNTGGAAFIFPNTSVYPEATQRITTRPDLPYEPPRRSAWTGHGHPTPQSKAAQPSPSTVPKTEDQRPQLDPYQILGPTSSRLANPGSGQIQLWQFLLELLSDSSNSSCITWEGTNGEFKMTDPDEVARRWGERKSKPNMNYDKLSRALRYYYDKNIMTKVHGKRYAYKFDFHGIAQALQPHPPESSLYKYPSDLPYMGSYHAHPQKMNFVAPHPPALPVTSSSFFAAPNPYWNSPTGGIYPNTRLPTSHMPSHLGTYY
# Procedure, shortened: as §1
# ELF1 = ELF1 (Homo sapiens, UniProt P32519 1-619)
# Procedure, shortened: as §1
# EHF = molecular target: T5, EHF (Homo sapiens, UniProt Q9NZC4 1-300)
# T5 sequence: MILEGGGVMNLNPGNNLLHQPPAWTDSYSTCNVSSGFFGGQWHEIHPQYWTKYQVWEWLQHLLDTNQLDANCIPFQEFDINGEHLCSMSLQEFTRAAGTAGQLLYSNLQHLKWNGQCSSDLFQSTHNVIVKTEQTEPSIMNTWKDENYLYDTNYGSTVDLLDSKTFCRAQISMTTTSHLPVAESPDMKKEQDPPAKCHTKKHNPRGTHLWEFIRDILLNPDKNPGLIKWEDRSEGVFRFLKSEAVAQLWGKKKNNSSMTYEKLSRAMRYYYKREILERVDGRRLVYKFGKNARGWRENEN
# Procedure, shortened: as §1
# SPI1 = SPI1 (Homo sapiens, UniProt P17947 1-270)
# Procedure, shortened: as §1
# SPIB = SPIB (Homo sapiens, UniProt Q01892 1-262)
# Procedure, shortened: as §1
# ELK3 = molecular target: T6, ELK3 (Homo sapiens, UniProt P41970 1-407)
# T6 sequence: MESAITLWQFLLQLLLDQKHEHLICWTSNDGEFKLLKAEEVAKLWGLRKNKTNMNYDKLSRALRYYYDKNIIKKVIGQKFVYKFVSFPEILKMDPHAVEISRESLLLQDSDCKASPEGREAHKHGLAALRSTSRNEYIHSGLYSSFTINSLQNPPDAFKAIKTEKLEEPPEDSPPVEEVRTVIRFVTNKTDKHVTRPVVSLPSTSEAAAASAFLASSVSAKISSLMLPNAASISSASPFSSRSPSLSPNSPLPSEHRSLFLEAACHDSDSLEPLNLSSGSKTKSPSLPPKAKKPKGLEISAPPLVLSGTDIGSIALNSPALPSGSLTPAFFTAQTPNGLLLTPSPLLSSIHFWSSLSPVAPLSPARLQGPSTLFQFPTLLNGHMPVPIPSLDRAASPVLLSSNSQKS
# Procedure, shortened: as §1
# ELF1, sequence (P32519 whole entry): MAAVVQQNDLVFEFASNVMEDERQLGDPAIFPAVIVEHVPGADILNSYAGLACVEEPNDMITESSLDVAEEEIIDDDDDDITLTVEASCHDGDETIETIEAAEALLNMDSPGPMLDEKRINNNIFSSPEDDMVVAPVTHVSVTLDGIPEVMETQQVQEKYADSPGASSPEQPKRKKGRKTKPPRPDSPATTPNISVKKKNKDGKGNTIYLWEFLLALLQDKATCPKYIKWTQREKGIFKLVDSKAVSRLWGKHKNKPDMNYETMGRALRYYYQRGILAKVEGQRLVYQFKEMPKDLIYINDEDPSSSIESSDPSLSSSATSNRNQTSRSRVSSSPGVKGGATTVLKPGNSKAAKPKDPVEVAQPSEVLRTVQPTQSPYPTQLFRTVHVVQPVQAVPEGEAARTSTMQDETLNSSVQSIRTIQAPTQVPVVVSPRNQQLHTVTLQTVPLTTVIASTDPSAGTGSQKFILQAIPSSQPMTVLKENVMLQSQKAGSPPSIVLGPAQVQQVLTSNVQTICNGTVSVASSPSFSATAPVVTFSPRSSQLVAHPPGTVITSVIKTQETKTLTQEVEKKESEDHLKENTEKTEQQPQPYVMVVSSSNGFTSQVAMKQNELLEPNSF
# SPIB, sequence (Q01892 whole entry): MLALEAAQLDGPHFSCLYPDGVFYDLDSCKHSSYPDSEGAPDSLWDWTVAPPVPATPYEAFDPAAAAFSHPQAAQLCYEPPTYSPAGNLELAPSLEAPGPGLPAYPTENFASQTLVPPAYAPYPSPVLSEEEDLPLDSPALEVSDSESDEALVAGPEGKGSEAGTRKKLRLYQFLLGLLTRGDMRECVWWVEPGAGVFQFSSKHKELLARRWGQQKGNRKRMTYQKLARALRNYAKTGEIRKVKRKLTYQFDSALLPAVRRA
sequence,measurement,setting,value
TGCGTA,binding signal,FLI1,"1.15 fold enrichment (6-mer frequency, TF over GST control)"
same,binding signal,ELK1,"1.15 fold enrichment (6-mer frequency, TF over GST control)"
same,binding signal,GABPA,"1.06 fold enrichment (6-mer frequency, TF over GST control)"
same,binding signal,ERG,"1.05 fold enrichment (6-mer frequency, TF over GST control)"
same,binding signal,ELF1,"1.1 fold enrichment (6-mer frequency, TF over GST control)"
same,binding signal,EHF,"1.06 fold enrichment (6-mer frequency, TF over GST control)"
same,binding signal,SPI1,"1.17 fold enrichment (6-mer frequency, TF over GST control)"
same,binding signal,SPIB,"1.22 fold enrichment (6-mer frequency, TF over GST control)"
same,binding signal,ELK3,"1.09 fold enrichment (6-mer frequency, TF over GST control)"

# — publication PMC7862700, “An all-to-all approach to the identification of sequence-specific readers for epigenetic DNA modifications on cytosine”
